Assay results published in PubChem BioAssay AID1347417 (National Center for Advancing Translational Sciences (NCATS), 2020).
Hit rate of the full screen: of about 120,000 compounds, about 5,300 (4.4%) were called active. Where a call stands in place of a potency, no number is given. Roughly 22% stayed inconclusive and do not appear here. Many of the other results were omitted from the sample, so actives are more common in it than they were. Values without a mark were called inactive. Calls follow the shape of the dose curve; as a rule, active = well fitted inhibition curve with a large enough effect; inconclusive = small, poorly fitted or top-dose-only effect; inactive = no such curve, though single readings can be large or run the other way.

Experiment: qHTS Primary assay for Inhibitors of Plasmodium falciparum Dd2 growth in vitro; also: nearly all actives have a fitted effect of over 65% in size
Conditions: P. falciparum Dd2 growth, SYBR Green, 72 h; series mostly up to 28.9 µM
Excerpt: Malaria, a parasitic disease spread to humans through the bite of a Plasmodium infected Anopheles mosquito, continues to be a global health burden affecting millions of people, with an estimated 228 million cases and 405,000 deaths in 2018. Concerns about safety and limitations of current antimalarial treatments strongly emphasize the need to develop new therapeutic options. The scarce number of chemotypes and validated drug targets with efficacy against the liver stage, have hindered development of new antimalarials. To address this, a chemoprophylactic drug discovery effort was conducted through a combined phenotypic high-throughput asexual blood stage and liver stage screen, providing a robust foundation to identify liver-stage active lead chemotypes. Compounds were initially screened against Plasmodium falciparum Dd2 strain parasites using a in vitro SYBRGreen-1 based 72 hr proliferation assay to identify novel chemotypes to advance to liver stage assays. NIH/NCATS Early Translation Branch Assay Submitter (PI): Anton Simeonov Ph.D.
Malaria-vivax Assay Protocol: PROTOCOL TABLE (as described by Inglese et al., 2007) SEQUENCE No. (e.g., 1, 2, 3, etc.); […] (e.g., Cells, Incubation, Reagent, etc.); VALUE; DESCRIPTION SEQUENCE, Parameter, Description 1; Reagent; 3 uL complete malaria growth medium, 1536 TC treated Black clear bottom plate 2; Controls; 23 nL positive control artesunate (300 nM final) to column 1; Neutral control DMSO to columns 2-4 3; Compound; 23 nL of compounds in dose response concentration (29 uM to 0.5 nM final) 4; Reagent; 5 uL malaria infected red blood cells (2.5% hematocrit final, 0.3% parasitemia 5; Time; 72 hours at 37C (5% O2, 5% CO2, 90% N2; 95% Rh) 6; Reagent; 2 uL lysis buffer/SYBRGreen-1, 25 sec shake immediately following dispense 7; Time; ~16 hours at 37C (5% O2, 5% CO2, 90% N2; 95% Rh) 8; Detector; EnVision (PerkinElmer) bottom read at 485/14nm excitation and 535/25 nm emission NOTES (numbers refer to sequence above): 1; Complete Malaria Growth Media: 1X RPMI-1640 w/L-glutamine, 5.5g/L Albumax II, 367 uM Hypoxanthine, 25 mM HEPES, 0.25% Sodium Bicarbonate, 35 uM Gentamicin sulfate 2; Controls were added using the Kalypsis Pintool (Wako USA) equipped with 1536 pinhead 3; Compounds were added in a 7-point, titration with a high final concentration of 29 uM by Pintool from seven inter-plate titrations of library plates and two DMSO control plates at the beginning and end (see Yasgar et al., 2008). 4; Red blood cells infected with Plasmodium falciparum Dd2 parasites were used. 6; Lysis buffer: 20 mM Tris-HCl, 10 mM EDTA, 0.16% Saponin, 1.6% Triton-X, 10X SYBR Green. REFERENCE: Inglese J, Shamu CE, Guy RK. 2007. Reporting data from high-throughput screening of small-molecule libraries. Nat Chem Biol. doi:10.1038/nchembio0807-438 Yasgar A, Shinn P, Jadhav A, Auld D, Michael S, Zheng W, Austin CP, Inglese J, Simeonov A. 2008. Compound Management for Quantitative High-Throughput Screening. J Lab Autom 13:79-89. doi:10.1016/j.jala.2007.12.004
Potency is read from the fitted curve at half-maximal effect.

| Compound | Potency | activity, negative = inhibition |
| --- | --- | --- |
| Cc1cccc(C(=O)N2CCC(CC(=O)NCc3ccccc3)C2)c1 (stereo not given) | inactive |  |
| Cc1ccc2c(c1)N(CC(=O)NCCCN1CCCCC1)C(=O)c1cccnc1O2 | inactive |  |
| N#Cc1ccc(OCC2CN(Cc3c[nH]c4ccccc34)C(=O)c3c(ccnc3-c3ccc(OCC(=O)O)cc3)O2)cc1 (stereo not given) | inactive |  |
| COc1ccccc1N1CCN(S(=O)(=O)CCNC(=O)COc2ccc(F)cc2)CC1 | inactive |  |
| Cc1ccc(CNC(=O)C2(c3ccc(NS(C)(=O)=O)cc3)CCCCC2)cc1 | inactive |  |
| COc1ccc(CNC(=O)c2ccc3c(c2)N(C)C2CCCCN2C3=O)c(OC)c1 (stereo not given) | inactive |  |
| COc1ccc(Nc2cc3c(nc2-c2ccccc2)nc(C(=O)NCCN(C)C)n3C)cn1 | inactive |  |
| COc1ccc(-c2cc3c(nc2-c2ccccc2)nc(C(=O)NCCN(C)C)n3C)cc1OC | 3.98 µM (active) |  |
| COc1cccc(CC(=O)N2CCC(N3C(=O)CCC3C(=O)NCc3ccccc3)CC2)c1 (stereo not given) | inactive |  |
| COc1ccc(N2CCC(NC(=O)c3ccc(N(C)C)cc3)C2=O)cc1 (stereo not given) | inactive |  |
| O=C(N[C@@H]1CN[C@H](CO)C1)c1ccncc1 | inactive |  |
| CCC(CC)C(=O)N1CCC(N2CCCC(C(=O)NCc3ccccc3)C2)CC1 (stereo not given) | 10 µM (active) |  |
| CCCNC(=O)N1CC(Oc2ccc(-c3nc(C)no3)cc2)C1 |  | 40.8% [at 5.79 µM] |
| Cc1ccc(S(=O)(=O)NCc2nc3nc(C)cc(C)n3n2)cc1 | inactive |  |
| COc1cccc([C@H]2CN(c3cc(C)nc(N)n3)[C@@H]3C4CCN(CC4)[C@H]23)c1 | 11.2 µM (active) |  |
| CC1CCCN(c2cc3c(cc2F)c(=O)c(S(=O)(=O)c2cccc(Cl)c2)cn3Cc2ccccc2)C1 (stereo not given) | inactive |  |
| Cc1cc(N2CCC(NC(=O)c3ccc(N(C)C)cc3)C2=O)ccc1F (stereo not given) | inactive |  |
| Cc1ccccc1NC1CCn2c(nc(C)c2C(=O)Nc2ccc(F)cc2)C1 (stereo not given) | inactive |  |
| COc1ccccc1CCC(=O)N1CCC[C@H]1c1nc(-c2ccccc2)no1 | inactive |  |
| COc1ccccc1OC1(C(=O)O)CCN(C(=O)CC2CC2)CC1 | inactive |  |
| CC(=O)N1CCC(C(=O)NCC(=O)N2CCCCCCNC(=O)CC2c2ccccc2)CC1 (stereo not given) | inactive |  |
| CCOc1ccc(NC(=O)Cn2cc(C(=O)c3ccc(C)cc3)c(=O)c3cc4c(cc32)OCCO4)cc1 | inactive |  |
| CCc1noc(-c2nnn3c2COC(c2ccc(OC)cc2)C3)n1 (stereo not given) | inactive |  |
| COc1ccc(-c2nc(C3CC3)nc3c2CCN([S+](=O)([O-])c2ccccc2)CC3)cc1 | 7.94 µM (active) |  |
| CCOc1ccc(C(=O)Nc2ccc3nc4c(c(Nc5ccccc5OC)c3c2)CCCC4)cc1 | 11.2 µM (active) |  |

| Compound | Potency | activity, negative = inhibition |
| --- | --- | --- |
| Fc1ccc(CN2CC[C@H](c3nnc(-c4ccccc4F)o3)C2)cc1 | inactive |  |
| COc1ccc2c(CNCCc3ccccc3C)c(C(=O)O)n(Cc3ccccc3C)c2c1 |  | 54.4% [at 5.79 µM] |
| CC(C)C[C@@H]1N[C@H](C(=O)NCc2ccc(F)cc2)Cc2cn(C)c3cccc1c23 | 14.1 µM (active) |  |
| CS(=O)(=O)N1CCC(OC2CCN(C(=O)c3cccc(Cl)c3)CC2)CC1 | inactive |  |
| CCCn1c2ccccc2c2cnn(CC(=O)NCC3CCN(Cc4ccc(C)cc4)CC3)c(=O)c21 | inactive |  |
| COc1ccc(-n2c(=O)c3ccccc3n(Cc3ccccc3Cl)c2=O)cc1 | inactive |  |
| Cc1ncsc1C1N(C2CCN(C(=O)c3ccncc3)CC2)C(=O)C12CCCC2 (stereo not given) | inactive |  |
| Cc1cccc(OCCSc2nc3ccc(NC(=O)COc4ccccc4C)cc3s2)c1 | inactive |  |
| CCN1c2cc(C(=O)Nc3ccc(OC)c(F)c3)ccc2C(=O)N2CCCCC21 (stereo not given) | inactive |  |
| COCCC(=O)NCCC1CCN(C(=O)Nc2ccccc2F)CC1 | inactive |  |
| COc1cc(=O)n2c(c1C(=O)Nc1cccc(Br)c1)CCCC2 | inactive |  |
| CC(=O)NCCc1ncc(C)n1C1CCCCC1 | inactive |  |
| O=C(CCc1conc1-c1ccccc1)NCc1ccco1 | inactive |  |
| CCC1Oc2ccc(NC(=O)c3cccs3)cc2CN(Cc2ccc(F)cc2)C1=O (stereo not given) | inactive |  |
| COc1ccc(Cn2cc(C(=O)c3ccc(C)cc3)c(=O)c3cc(OC)c(OC)cc32)cc1 | 12.6 µM (active) |  |
| Cc1cc(C)cc(NC(c2nnc(-c3cccc(F)c3)o2)c2ccc(F)cc2Cl)c1 (stereo not given) | 3.55 µM (active) |  |
| Cc1cccc(C(=O)N2CC(c3nnc(C(C)C)o3)C3(CCOCC3)C2)c1 (stereo not given) | inactive |  |
| O=C(c1ccccc1)N1CCC2(CC1)C(=O)NCN2C(=O)CCCN1CCCC1 | inactive |  |
| COc1ccc2[nH]c3c(c2c1)CCN(C)C31CCN(C(=O)c2ccoc2)CC1 | inactive |  |
| CO[C@H]1C(=O)N(C2CCN(C(=O)c3ccncc3)CC2)[C@H]1c1ccncc1 | inactive |  |
| O=C(COc1ccc(F)cc1)N1CCC2(CC1)NCCc1c2[nH]c2ccccc12 | 10 µM (active) |  |
| Fc1ccc(-c2cc(NC3CCCC3)nc3[nH]ccc23)nc1 | inactive |  |
| CCN1c2cc(C(=O)Nc3ccc(SC)cc3)ccc2C(=O)N2CCCCCC21 (stereo not given) | inactive |  |
| Cc1ccc2oc(C(=O)N(C)CCc3ccccc3)c(C)c2c1 | inactive |  |
| CCCC(c1cccs1)n1cc(-c2cncnc2)nn1 (stereo not given) | inactive |  |
